From the supplement of paper PMC8387472

Compound: Nc1ncnc2c1c(-c1cnc3[nH]ccc3c1)nn2C1CCCC1
Assay: fraction of microhomology deletions among edited reads; higher = more MH deletions
Details: mESC; 2uM; 72 h treatment, harvest day 5

Target | fraction of microhomology deletions among edited reads
32.0 (DMSO control at this site: 1-bp insertion 0.03, MH deletion 0.85, edited 0.898) AGAAGTCCAGGATCAGGGGGACTGGGGTCGGGAGGGTGGGGCAGGAAGGAAGCCAGAATCA | 0.886
26.0 (DMSO control at this site: 1-bp insertion 0.518, MH deletion 0.262, edited 0.026) AGGGCGCGCCCCACGCACTCTGCGGCAAGTCCCTCTGCGGCAAGTCCTCGGCCCGGAAGAC | 0.201
34.0 (DMSO control at this site: 1-bp insertion 0.184, MH deletion 0.385, edited 0.103) ATTATAGGACCCTGAGGGAGCAGAGATGTGGGAATGGGGGCCGAGCCAATTGTGATGTAAG | 0.39
18.0 (DMSO control at this site: 1-bp insertion 0.114, MH deletion 0.789, edited 0.094) GCGCAAGTGCATAAGTTTTTCTTAAGGCGTGCCTTTAAGGCGTGCCTTTGTCGGTCCTGGA | 0.768
41.0 (DMSO control at this site: 1-bp insertion 0.022, MH deletion 0.754, edited 0.115) AAAGAGACAGCAGGTATGAATCCATCTTCCTGACCCTTGGGACCAGCCGGGGCAGTGAAGC | 0.722
47.0 (DMSO control at this site: 1-bp insertion 0.095, MH deletion 0.585, edited 0.118) GAGTGGTCCCGAGCCAGGAACTGTGTGTGTTGCAGGGGGGCAGTAACTCCCCAACTCCCTC | 0.389
35.0 (DMSO control at this site: 1-bp insertion 0.01, MH deletion 0.72, edited 0.098) CCACTTTTAGAGAGGGTGAAAATCATCAGTTATCATCAGGGCAACAAATTGCTTTCTCCTA | 0.699
16.0 (DMSO control at this site: 1-bp insertion 0.172, MH deletion 0.29, edited 0.05) CGGACTGCACACATGGGTAGGATCGTGCACGCGAGGTAGGATCGTGCACGCGAAGTTATTC | 0.198
19.0 (DMSO control at this site: 1-bp insertion 0.121, MH deletion 0.101, edited 0.057) TCTGCAGGGGTCGGAACCCGGGGGCTAGGGCTATCCCGGGGGCTAGGGCTATTAGCGAACC | 0.202
38.0 (DMSO control at this site: 1-bp insertion 0.063, MH deletion 0.487, edited 0.17) GGGCTGGGTGCTAAAATGAGGAGCTCCAAGAAGACTGAGGTGAACCTGGAGGCCCCTGAGC | 0.432
5.0 (DMSO control at this site: 1-bp insertion 0.214, MH deletion 0.567, edited 0.105) CGCTGACCCGAGACCTACGCGAACCGAAATCGGCGACCGGTGCGCAAGCAGGGCTGGCGTC | 0.512
1.0 (DMSO control at this site: 1-bp insertion 0.521, MH deletion 0.323, edited 0.141) GTGTCACAGTGCACGAGTGACGGGATAATGTGCTGACAGGTAATTGATAGGCTTCCAACTT | 0.163
0.0 (DMSO control at this site: 1-bp insertion 0.463, MH deletion 0.339, edited 0.14) AGGATTACCGAGACCTACGCGAACCGAAATCGCTGTCCGGTGCGCAAGCAGGGCTGGCGTC | 0.23
3.0 (DMSO control at this site: 1-bp insertion 0.109, MH deletion 0.149, edited 0.09) TGCTAGCGCCCCCACAAAGCGGACCAGCCAGCACTATAGGGAATAAGGCCAACTTGCACCC | 0.166
7.0 (DMSO control at this site: 1-bp insertion 0.128, MH deletion 0.374, edited 0.098) TACTCAACCGAGACCTACGCGAACCGAAATCGTATGCCGGTGCGCAAGCAGGGCTGGCGTC | 0.425
39.0 (DMSO control at this site: 1-bp insertion 0.328, MH deletion 0.371, edited 0.204) CTGCACAGTCACTTAGGATAGGAGAAGATGATGTATAGGGTTTAGTGGGAGATGTTGCAAG | 0.286
21.0 CGATTGAGAGTCAAACGGGCCAGAAAACTCCGGGAACGGGCCAGAAAACTCCGGGGCATGG | 0.144
25.0 (DMSO control at this site: 1-bp insertion 0.017, MH deletion 0.774, edited 0.143) GGGCCTGAATGGTGTGGACATCTACTCGCTGGTGAGCTGGTGACTGAAAACATTCAGTGGC | 0.784

Target | fraction of microhomology deletions among edited reads
27.0 CCAGAATTAGAACATATCATCTGGACCCTTTTCCATCTGGACCCTTTTCCAGCACACCCTG | 0.105
40.0 (DMSO control at this site: 1-bp insertion 0.072, MH deletion 0.192, edited 0.189) GCGAATCAACTGTTCAACAACAGCAGCAGCCACCTGGAGGACTACAGTGGCCTGTCCGTGT | 0.139
42.0 (DMSO control at this site: 1-bp insertion 0.145, MH deletion 0.655, edited 0.132) GGGCTAAACCTATGAGCACAGTAGAACTAAGGGTGGGTGGTGTAGCTAAAGAACTTGACCA | 0.571
28.0 (DMSO control at this site: 1-bp insertion 0.035, MH deletion 0.77, edited 0.142) TGGTTCTTCCTTTGTAGAGAGTGTTCATCTGGGAATCTGGGACTTGGATGAGACAATCATT | 0.748
2.0 (DMSO control at this site: 1-bp insertion 0.364, MH deletion 0.356, edited 0.125) GGTGCCCCCGAGACCTACGCGAACCGAAATCGATGTCCGGTGCGCAAGCAGGGCTGGCGTC | 0.262
4.0 (DMSO control at this site: 1-bp insertion 0.146, MH deletion 0.523, edited 0.125) ACGCCTTAGTGCACGAGTGACGGGATAATGTGGTCTCAGGTAATTGATAGGCTTCCAACTT | 0.501
46.0 TTAAGAGCAATGTTCACGCAACTTGAAATTATATCTGTGGTCTTCAAATTGTCTTTTGTCA | 0.497
31.0 (DMSO control at this site: 1-bp insertion 0.315, MH deletion 0.329, edited 0.026) ACCTCCACAGGCTGGGTGGCCCGGAGGCTGGGCGGCCCGGAGGCTGGGCTGGGCGAGTATC | 0.333
29.0 (DMSO control at this site: 1-bp insertion 0.084, MH deletion 0.745, edited 0.133) TTGATGAACTTCCTCTTCTTCTCATGTCTCCGGTCTCCGGTAGGCCACGTGCATGGCCACT | 0.696
8.0 GCATGCGTGTTTTGGGACAATGTAGTATACATTTGGGAGGCTCTCAGCTTTTCCCAATAAA | 0.0866
17.0 (DMSO control at this site: 1-bp insertion 0.112, MH deletion 0.348, edited 0.058) CCATAGCGCGATAAATATGACGGCTCATCCTGTATGACGGCTCATCCTGTATCAACTGTCC | 0.39
45.0 (DMSO control at this site: 1-bp insertion 0.017, MH deletion 0.666, edited 0.101) TTACACAGCATGAACTGCTAGGTGATGATGTCAGATTCGGTTTTACTAACTTCTCCAAAAA | 0.54
30.0 (DMSO control at this site: 1-bp insertion 0.074, MH deletion 0.67, edited 0.142) GAGCTGGCATGAGTATTTGTGCCACATGGCTCCCACATGGCTCCACATGCAAGTTTGAAAC | 0.635
44.0 (DMSO control at this site: 1-bp insertion 0.181, MH deletion 0.512, edited 0.123) ACACATACCTTCTTCGAGGCAGCCAGCATGATGAGACAGGTCTCCCACAAACACATCGTGT | 0.479
20.0 (DMSO control at this site: 1-bp insertion 0.349, MH deletion 0.138, edited 0.084) TACAGGTGTAGACTGGTTACGTGGCTGCGGAATTGACTGGTTACGTGGCTGCGGAATTTTG | 0.133
43.0 (DMSO control at this site: 1-bp insertion 0.134, MH deletion 0.714, edited 0.104) AGTTTAACTTACTCCGGCCAAAAAAGAACTGCACCTCTGGAGCGGGTTAGTGGTGGTGGTA | 0.662
33.0 (DMSO control at this site: 1-bp insertion 0.008, MH deletion 0.771, edited 0.112) CATTAAGAGCAGCTGCCGGCCCCCAAGTGGACAGAGCTGGCCCTGCTGATTCAACAGTGCA | 0.708
